# Experimental data as given in PubChem BioAssay (NCI).
# This is part of a sample that, as a whole, favours compounds with a hit. Of some 83,000 tested, about 20% had one in any assay.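 Step 1: grow cells in 96-well plates. Step 2: add test compound at a single concentration. Step 3: incubate 48 h. Step 4: record percent growth.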 Activity calls are given as the source filed them. The calls were made as follows: active = growth percent below 10; inactive = the rest.
# Tested on: HL-60(TB) leukemia
# Test: NCI-60 one-dose screen, 48 h (100 = growth as untreated, 0 = no growth, -100 = all killed)
# Conditions: 10 µM unless noted
row,SMILES,growth
1,COc1cc(C2CC(c3cccc(Nc4ccncc4)c3)=NN2C(C)=O)cc(OC)c1OC (configuration not stated),94.6% (inactive)
2,CCN1CCN(c2nc(C)cc(N(CCCNc3ccnc4cc(Cl)ccc34)Cc3ccco3)n2)CC1,37.5% (inactive)
3,CN(C)CCOc1nc2ccccc2c2c1-c1ccc(Cl)cc1C2=O,-27.2% (active)
4,N#CN1CC[C@H](C(=O)Nc2cc3cc(C(N)=O)ccc3cn2)C1,-37.1% (active)
5,Cc1cc(NCCCCNc2ccnc3cc(Cl)ccc23)nc(Nc2ccc(C(=O)N3CCCC3)cc2)n1,14.7% (inactive)
6,Oc1ccccc1/C=N/Nc1ccc2ccccc2n1,-8.13% (active)
7,CC(=O)N1CCN(CCNC(=O)n2cc(-c3ccncc3)c(-c3ccc(O)c(Cl)c3)n2)CC1,106% (inactive)
8,COc1ccc2[nH]c(=O)c(CNc3ccc(Nc4nccc(-c5ccc(Cl)cc5)n4)cc3)cc2c1,78.2% (inactive)
9,O=C(/C=C/c1ccc(C(F)(F)F)cc1)c1ccc(Nc2nc(NCCO)nc(Nc3ccc(Cl)cc3)n2)cc1,77% (inactive)
10,NCCCNc1nc2ccccc2c2c(=O)c3cc(OC(F)(F)F)ccc3sc12,-41.5% (active)
11,Brc1ccc(-c2nnc3c4[nH]ccc4ncn23)cc1,100% (inactive)
12,c1ccc(OCc2nnc(-c3ccc(Oc4ccccc4)cc3)o2)cc1,99.6% (inactive)
13,O=C1CC[C@@H](C(=O)N[C@H]2CSSC[C@@H](C(=O)N/C=C/c3ccc(O)cc3)NC(=O)[C@H](Cc3ccccc3)NC(=O)[C@@H]3CCCN3C(=O)[C@@H]3CCCN3C2=O)N1,74% (inactive)
14,CCCCCCCCCc1ccc(OC(C)=O)cc1,108% (inactive)
15,N/N=C(/Cc1ccccc1)NNC(N)=S,97.8% (inactive)
16,NCCCNc1nc2ccccc2c2c(=O)c3cc(F)cc(F)c3sc12,61.2% (inactive)
17,N#CC1C(=O)SC2c3ccccc3C(=O)c3ccccc3C12 (configuration not stated),98.4% (inactive)
18,COc1cc(-c2n[nH]nc2-c2ccccn2)cc(OC)c1OC,83.3% (inactive)
19,CC(=O)Nc1ccc2c(c1)C(N1CC3CCC(CC3)C1)c1ccccc1-2 (configuration not stated),52.3% (inactive)

row,SMILES,growth
1,COc1ccc2cc(C(C)C(=O)Nc3ccc(-c4n[nH]c(=S)n4C4CCCCC4)cc3)ccc2c1 (configuration not stated),73.6% (inactive)
2,O=C1c2cccnc2-c2ncccc21,95.4% [100 µM] (inactive)
3,COc1cc(C2CC(=O)Nc3c2ccc2ccccc32)cc(Br)c1OC (configuration not stated),-15.2% (active)
4,COc1cc(/C(C)=C(\c2ccc(Cl)cc2)c2ccc(OCCN(C)C)cc2)ccc1F,54.4% (inactive)
5,N#Cc1c(NC(=O)c2cccs2)[n+]([O-])c2ccc(Cl)cc2[n+]1[O-],122% (inactive)
6,Cc1ccc(S(=O)(=O)Nc2cccc3[nH]c(C(F)(F)F)nc23)cc1,0.648% (active)
7,CC[C@@H](C(=O)[C@H](C)[C@H](O)[C@@H](C)[C@H]1O[C@H]([C@@H](CC)C(=O)N(CC)CC)CC[C@H]1C)C1O[C@]2(C=C[C@@H](O)[C@]3(CC[C@@](C)([C@H]4CC[C@](O)(CC)[C@H](C)O4)O3)O2)[C@H](C)C[C@@H]1C (some centres not stated),-28.8% (active)
8,COc1ccc2c(c1)/C(=N/c1n[nH]c(=S)s1)C(=O)N2,61.6% (inactive)
9,O=S(=O)(NCCNc1cc(-c2c(-c3cccc(O)c3)nc3sccn23)ccn1)c1ccc(Br)cc1,77.6% (inactive)
10,CN1CCN(Cc2ccc(NC(=O)c3cncc(C#Cc4c(N)ncc5c(F)cccc45)c3)cc2C(F)(F)F)CC1,-60.4% (active)
11,CN(C)CCOc1cccc(-c2nc3sccn3c2-c2ccnc(S(C)(=O)=O)n2)c1,104% (inactive)
12,O=C1/C(=N/O)CCc2ccccc21,59.1% (inactive)
13,Cc1cc(N2CCCCC2)nc(N(CCNc2ccnc3cc(Cl)ccc23)Cc2ccccn2)n1,41.6% (inactive)
14,CC(C)NS(=O)(=O)c1cccc(-c2ccc3c4c(n(CCCN(C)C)c(=O)c3c2)-c2ccccc2C4=O)c1,65.3% (inactive)
15,N#C/C(=C\c1ccc(-c2cccc(Cl)c2)o1)C(=O)Nc1ncc(Cc2ccc(Cl)cc2)s1,83.9% (inactive)
16,Nc1c(C(=O)Nc2ccccn2)sc2nc3c(cc12)C(=O)CCC3,5.15% (active)
17,COC1=CC(=O)C(OC)=C(O)C1=O,107% (inactive)
18,Cc1ccc2nc(-c3cc4c([nH]c5ccccc54)c(-c4ccc(F)c(F)c4)n3)[nH]c2c1,48.5% (inactive)
